In PubChem BioAssay:
Unmarked numbers belong to inactive results. For part of these data: Results with a measured potency or affinity are listed apart. Active and inactive are the calls of the source. Unless noted, no rule for the calls is given here.

Assays:
[1] = antimalarial activity against Dd2 strain (AID 2302;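 active = growth inhibition above 50% at the single 2 µM test dose, taken to imply half-maximal potency below 2 µM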;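 also: 0% = DMSO untreated growth and 100% = chloroquine plus artemisinin killed control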); settings: P. falciparum Dd2 in RBCs, LDH growth readout, 72 h; at 2 µM; active compounds read high
[2] = human hepatoma cell viability loss – ATP luminescence, cytotoxicity control for P. falciparum antimalarial project, primary screen (AID 2303;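 active = inhibition above 50%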;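 also: 0% = DMSO wells and 100% = digitonin-killed cells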); settings: HepG2 viability, 24-48 h, at 10 µM, active compounds read high
[3] = biological target: L-lactate dehydrogenase (Plasmodium falciparum (isolate CDC / Honduras)) (UniProt Q27743); experiment: PfLDH activity inhibition – cell lysate, 3D7 strain, counter-screen for P. falciparum growth inhibition project (AID 2304);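 also: 0% = vehicle and 100% = reference inhibitor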; settings: P. falciparum 3D7 crude extract, LDH APAD/NBT absorbance; at 2 µM; active compounds read high
L-lactate dehydrogenase (Plasmodium falciparum (isolate CDC / Honduras)), sequence (Q27743 whole entry, looked up): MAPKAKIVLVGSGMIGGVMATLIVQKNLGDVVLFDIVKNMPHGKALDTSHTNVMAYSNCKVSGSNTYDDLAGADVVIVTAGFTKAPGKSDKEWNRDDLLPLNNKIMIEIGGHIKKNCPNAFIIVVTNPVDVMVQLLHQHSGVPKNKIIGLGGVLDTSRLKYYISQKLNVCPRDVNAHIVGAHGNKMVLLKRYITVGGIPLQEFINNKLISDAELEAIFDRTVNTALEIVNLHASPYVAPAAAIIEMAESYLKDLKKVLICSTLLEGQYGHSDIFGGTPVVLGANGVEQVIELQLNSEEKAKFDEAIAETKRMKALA

[4] = inhibition of 3D7 malaria parasite growth – strain 3D7 (AID 2306);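 also: 0% = DMSO wells and 100% = chloroquine plus artemisinin control wells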; settings: P. falciparum 3D7 erythrocytic growth, LDH absorbance, 72 h; at 2 µM; active compounds read high
[5] = biological target: Calcium-dependent protein kinase 1 (Plasmodium falciparum (isolate 3D7)) (UniProt P62344); experiment: PfCDPK1 kinase inhibitors, biochemical, TCAMS library (AID 1159585; cut-off not given, nearly all actives have IC50 up to about 0.98 µM;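 also: inhibitors leave more ATP so luminescence rises with inhibition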); settings: recombinant PfCDPK1, Kinase-Glo ATP depletion luminescence
Calcium-dependent protein kinase 1 (Plasmodium falciparum (isolate 3D7)), sequence (P62344 whole entry, looked up): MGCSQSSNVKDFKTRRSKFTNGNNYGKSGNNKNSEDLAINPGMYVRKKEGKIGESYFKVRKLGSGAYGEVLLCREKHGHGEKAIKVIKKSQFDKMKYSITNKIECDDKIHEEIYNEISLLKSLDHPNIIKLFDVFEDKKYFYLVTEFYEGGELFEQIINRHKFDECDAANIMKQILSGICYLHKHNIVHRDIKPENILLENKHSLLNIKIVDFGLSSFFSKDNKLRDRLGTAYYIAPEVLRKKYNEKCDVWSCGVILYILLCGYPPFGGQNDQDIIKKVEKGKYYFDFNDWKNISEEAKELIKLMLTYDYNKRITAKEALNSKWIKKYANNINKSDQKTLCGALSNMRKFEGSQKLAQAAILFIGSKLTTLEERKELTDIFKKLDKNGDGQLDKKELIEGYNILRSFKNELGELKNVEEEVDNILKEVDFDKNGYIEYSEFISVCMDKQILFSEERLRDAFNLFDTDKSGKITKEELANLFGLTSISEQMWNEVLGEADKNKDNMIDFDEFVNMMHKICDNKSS

[6] = biological target: Plasmodium falciparum protein kinase 6 (PK6, PF3D7_1337100) (UniProt Q8IDW1); experiment: PfPK6 kinase inhibitors, biochemical, TCAMS library (AID 1159586); settings: recombinant PfPK6, Kinase-Glo ATP depletion luminescence
Plasmodium falciparum protein kinase 6 (PK6, PF3D7_1337100), sequence (Q8IDW1 1-305): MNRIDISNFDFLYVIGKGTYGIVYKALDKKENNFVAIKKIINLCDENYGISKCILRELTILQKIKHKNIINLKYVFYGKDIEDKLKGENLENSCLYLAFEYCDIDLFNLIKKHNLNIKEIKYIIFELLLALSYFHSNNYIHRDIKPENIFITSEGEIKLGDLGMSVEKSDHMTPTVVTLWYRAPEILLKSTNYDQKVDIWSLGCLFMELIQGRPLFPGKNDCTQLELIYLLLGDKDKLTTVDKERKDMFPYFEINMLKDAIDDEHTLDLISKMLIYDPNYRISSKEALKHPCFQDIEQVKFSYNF

[7] = biological target: Protein kinase 7 (PK7), Plasmodium falciparum 3D7 (PF3D7_0213400) (UniProt Q7YTF7); experiment: inhibition of Plasmodium PK7 catalytic activity – biochemical, TCAMS antimalarial set, Kinase-Glo luminescence (AID 1159587); settings: recombinant PfPK7, Kinase-Glo ATP depletion luminescence
Protein kinase 7 (PK7), Plasmodium falciparum 3D7 (PF3D7_0213400), sequence (Q7YTF7 1-343): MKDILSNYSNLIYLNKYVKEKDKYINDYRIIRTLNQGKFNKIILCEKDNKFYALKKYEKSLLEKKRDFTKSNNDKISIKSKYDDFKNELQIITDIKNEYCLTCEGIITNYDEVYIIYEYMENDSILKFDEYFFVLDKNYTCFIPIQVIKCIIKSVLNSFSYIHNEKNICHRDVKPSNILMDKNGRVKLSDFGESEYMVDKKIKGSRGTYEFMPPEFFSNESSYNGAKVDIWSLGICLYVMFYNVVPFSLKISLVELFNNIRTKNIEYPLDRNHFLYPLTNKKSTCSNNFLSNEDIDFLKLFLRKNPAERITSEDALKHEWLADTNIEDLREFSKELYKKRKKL

[8] = biological target: Calcium-dependent protein kinase 4 (Plasmodium falciparum (isolate 3D7)) (UniProt Q8IBS5); experiment: PfCDPK4 kinase inhibitors, biochemical, TCAMS library (AID 1159588; cut-off not given, nearly all actives have IC50 up to about 0.91 µM); settings: recombinant PfCDPK4, Kinase-Glo ATP depletion luminescence
Calcium-dependent protein kinase 4 (Plasmodium falciparum (isolate 3D7)), sequence (Q8IBS5 whole entry, looked up): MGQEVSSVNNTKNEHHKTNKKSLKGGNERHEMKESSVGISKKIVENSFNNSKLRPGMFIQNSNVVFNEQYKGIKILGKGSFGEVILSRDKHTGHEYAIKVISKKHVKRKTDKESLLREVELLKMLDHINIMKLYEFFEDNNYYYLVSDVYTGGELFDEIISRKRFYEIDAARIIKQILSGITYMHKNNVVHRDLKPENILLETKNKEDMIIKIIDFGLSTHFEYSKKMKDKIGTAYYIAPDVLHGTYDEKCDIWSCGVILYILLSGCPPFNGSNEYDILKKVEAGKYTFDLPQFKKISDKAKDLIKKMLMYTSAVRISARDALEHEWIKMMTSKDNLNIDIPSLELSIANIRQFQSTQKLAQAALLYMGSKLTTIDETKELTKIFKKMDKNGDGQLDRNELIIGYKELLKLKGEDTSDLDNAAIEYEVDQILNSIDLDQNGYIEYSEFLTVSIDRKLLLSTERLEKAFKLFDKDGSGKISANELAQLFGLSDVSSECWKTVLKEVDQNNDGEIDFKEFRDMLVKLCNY

SMILES	growth inhibition [1]	inhibition [2]	inhibition [3]	growth inhibition [4]	outcome [5]	outcome [6]	outcome [7]	outcome [8]
COc1ccc(CNCC2CCC(CNCCc3ccccc3)CC2)cc1Cl (configuration not stated)	29%	23%	-2%	100% (active)	inactive	inactive	inactive	inactive
Oc1ccc2c(CNCCc3ccccc3)c(O)ccc2c1CNCCc1ccccc1	100% (active)	24%	-8%	99% (active)	inactive	inactive	inactive	inactive
O=c1cc(NCCCNC(c2ccccc2)c2ccc(Cl)c(Cl)c2)[nH]c2ccccc12 (configuration not stated)	94% (active)	13%	3%	89% (active)	inactive	inactive	inactive	inactive
CN(C(=O)C1(c2ccc(Cl)cc2)CC1)C1CCN(CCCCCNC(=O)/C=C/c2ccc(Cl)c(Cl)c2)CC1	0%	91% (active)	-2%	88% (active)	inactive	inactive	inactive	inactive
OC1CCCN(Cc2ccc(-c3cccc(-c4nc5ccccc5[nH]4)c3)cc2)C1 (configuration not stated)	-3%	14%	2%	86% (active)	inactive	inactive	inactive	inactive
CNCCNCc1cccc(-c2ccc(-c3nc4c(C)cccc4[nH]3)cc2)c1	21%	17%	-1%	98% (active)	inactive	inactive	inactive	inactive
CN1CCN(CCCN(Cc2cccc(-c3ccc(CNCc4ccc5c(c4)OCO5)cc3)c2)C(=O)CCC2CCCC2)CC1	84% (active)	91% (active)	-6%	98% (active)	inactive	inactive	inactive	inactive
COc1ccc(-c2ccc(CN(C)C3CCC(NC(=O)c4cc5ccccc5[nH]4)CC3)cc2)cn1 (configuration not stated)	2%	31%	-1%	88% (active)	inactive	inactive	inactive	inactive
O=[N+]([O-])c1ccc(Nc2nc(NN=Cc3ccc(-c4ccc([N+](=O)[O-])cc4)o3)nc(Nc3ccccc3)n2)cc1	74% (active)	-9%	-5%	101% (active)	inactive	inactive	inactive	inactive
O=C1C2=C(Nc3ccccc3SC2c2ccccc2)c2ccccc21 (configuration not stated)	94% (active)	5%	-7%	86% (active)	inactive	inactive	inactive	inactive
Cc1noc(-c2ccccc2)c1NC(=O)N1CCN(CCCCCCNC(=O)/C=C/c2ccc(Cl)c(Cl)c2)CC1	1%	6%	2%	95% (active)	inactive	inactive	inactive	inactive
O=C(Nc1ccc(Cl)cc1)Nc1cccc(-c2cccc(-c3nc4ccc(F)cc4[nH]3)c2)c1	84% (active)	79% (active)	-2%	100% (active)	inactive	inactive	inactive	inactive
CCCCCCP(=O)(COc1ccc(CCN(CC(O)COc2cccc3[nH]c(C(N)=O)cc23)CC(O)COc2cccc3[nH]c(C(N)=O)cc23)cc1)OCCCC (configuration not stated)	97% (active)	-10%	3%	99% (active)	inactive	inactive	inactive	inactive
Cc1cccc2[nH]c(-c3cccc(-c4ccc(CN5CCN(CCO)CC5)cc4)c3)nc12	63% (active)	12%	-4%	101% (active)	inactive	inactive	inactive	inactive
Clc1cccc(Cl)c1CCNCC1CCN(CC2CCCCC2)CC1	94% (active)	39%	-5%	98% (active)	inactive	inactive	inactive	inactive
N/C(=N/C(=NCCCCCCN=C(/N=C(/N)Nc1ccc(Cl)cc1)N1CCOCC1)N1CCOCC1)Nc1ccc(Cl)cc1	91% (active)	-11%	2%	93% (active)	inactive	inactive	inactive	inactive
CC1(C)N=C(N)N=C(N)N1OCCc1ccccc1	95% (active)	70% (active)	2%	96% (active)	inactive	inactive	inactive	inactive
c1cncc(CCNCc2ccc(-c3cccc(-c4nc5ccccc5[nH]4)c3)cc2)c1	99% (active)	39%	-2%	102% (active)	inactive	inactive	inactive	inactive
O=S(=O)(Nc1cc2c(cc1O)CCN(C1CCC1)CC2)c1ccc(Oc2ccc(F)cc2)cc1	52% (active)	20%	0%	99% (active)	inactive	inactive	inactive	inactive
Cc1cc(N[C@@H](Cc2ccccc2)C(=O)NCc2cccc(F)c2)nc(NCCc2ccccc2)n1	73% (active)	7%	0%	101% (active)	inactive	inactive	inactive	inactive

SMILES	growth inhibition [1]	inhibition [2]	inhibition [3]	growth inhibition [4]	outcome [5]	outcome [6]	outcome [7]	outcome [8]
CCN1CCC(NCc2ccc(-c3ccc(Cl)cc3)cc2)CC1	33%	25%	-2%	100% (active)	inactive	inactive	inactive	inactive
Cc1cccc2[nH]c(-c3cccc(-c4cccc(CNCCN5CCNCC5)c4)c3)nc12	0%	11%	1%	90% (active)	inactive	inactive	inactive	inactive
c1ccc2c(CNc3ccnc(NCc4cccc5ccccc45)n3)cccc2c1	71% (active)	51% (active)	3%	99% (active)	inactive	inactive	inactive	inactive
COC(=O)Nc1ccc(-c2ccc(C(=O)NC3CCN(C[C@H](O)c4ccnc5ccc(OC)cc45)CC3)cc2)c(C)c1	97% (active)	32%	-2%	100% (active)	inactive	inactive	inactive	inactive
COc1ccc(Oc2ccccc2CNCC2CCN(CC3CCCCC3)CC2)cc1	28%	34%	-8%	85% (active)	inactive	inactive	inactive	inactive
N#Cc1ccc(-c2ccc(C(=O)NC3CCN(CCN4CCc5c(cccc5C(F)(F)F)C4)CC3)cc2)cc1	51% (active)	40%	-1%	98% (active)	inactive	inactive	inactive	inactive
COc1ccc2nccc(N3CCN(CCNCc4ccc5c(n4)NC(=O)CO5)CC3)c2c1	5%	18%	5%	92% (active)	inactive	inactive	inactive	inactive
CN1CCN(c2ccnc3cc4c(cc23)N(C(=O)Nc2ccc3c(c2)CCCC3=O)CC4)CC1	64% (active)	5%	-5%	100% (active)	inactive	inactive	inactive	inactive
CCOC(=O)c1[nH]c(-c2cccc(F)c2)nc1N	2%	0%	9%	98% (active)	inactive	inactive	inactive	inactive
Nc1c(Cl)cc(C(O)CNCCCCCCOCCC=C2CCOCC2)cc1Cl (configuration not stated)	9%	7%	0%	100% (active)	inactive	inactive	inactive	inactive
O=c1c2sc(-c3ccc(Cl)cc3)cc2ncn1Cc1ccc(OCCN2CCCC2)c2ccccc12	81% (active)	38%	1%	100% (active)	inactive	inactive	inactive	inactive
O=C(Nc1cccc(Cl)c1Cl)NC1CCN(Cc2cccc(O)c2)CC1	1%	1%	-1%	98% (active)	inactive	inactive	inactive	inactive
Cc1ccc(C(=O)Nc2ccc(Nc3ccnc4cc(-c5nccs5)ccc34)cc2O)cc1	100% (active)	100% (active)	3%	100% (active)	inactive	inactive	inactive	inactive
CN(C)Cc1cccc(-c2ccc(NC(=O)c3ccc4c(=O)n(CC5CCCO5)cnc4c3)cc2)c1 (configuration not stated)	14%	28%	0%	97% (active)	inactive	inactive	inactive	inactive
CC1CN(Cc2cccc(C#N)c2)CCN1c1ccc(NC(=O)c2cccs2)cc1 (configuration not stated)	93% (active)	4%	5%	94% (active)	inactive	inactive	inactive	inactive
COc1ccc(OCCCCON2C(N)=NC(N)=NC2(C)C)cc1	95% (active)	54% (active)	4%	92% (active)	inactive	inactive	inactive	inactive
Cc1cc2ncn(-c3nccc(NCc4cccnc4)n3)c2cc1C	98% (active)	-2%	-4%	99% (active)	inactive	inactive	inactive	inactive
Cc1cc(N2CCCC2)nc(Nc2ccc(NC(=O)CC(C)C)cc2)n1	53% (active)	37%	-1%	95% (active)	inactive	inactive	inactive	inactive
CC(=O)Nc1ccc(CN2CCC(NC(=O)c3ccc(-c4cccc(Cl)c4)s3)CC2)cc1	59% (active)	34%	3%	97% (active)	inactive	inactive	inactive	inactive
